Test [1] in a line: qHTS assay to identify small molecule antagonists of the sonic hedgehog signaling (Shh) pathway (AID 1259369). Also: nearly all actives have a fitted effect of over 45% in size. Also: potency is read from the fitted curve at half-maximal effect. Put shortly: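 NIH/3T3 stable Gli1-Luc clone, 2,000 cells/well, 4hr settle; cpd + conditioned medium 24hr; Luc reagent 30min RT; luminescence.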
Test [2] has as its target Estrogen receptor beta (Homo sapiens) (UniProt Q92731). Nature of the test: qHTS assay to identify small molecule agonists of the estrogen receptor beta (ER-beta) signaling pathway (AID 1259377; active = well fitted activation curve with a large enough effect in the signal ratio in the repeat runs, not every such curve was filed as active; the % refers to the signal ratio). Put shortly:
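Measured by fluorescence intensity from a B/G FRET beta-lactamase substrate (2 h, room temperature) in ER-beta-UAS-bla HEK293T cells treated with DMSO-dissolved compounds for 16 hr at 37C and 5% CO2.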

Test [3] shares this target. Kind of test: qHTS assay to identify small molecule antagonists of the estrogen receptor beta (ER-beta) signaling pathway (AID 1259378; active = well fitted inhibition curve with a large enough effect in the signal ratio in the repeat runs, not every such curve was filed as active; the % refers to the signal ratio). In short, it runs like this: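 ER-beta-UAS-bla HEK293T cells in 2% charcoal-stripped FBS medium treated with compound plus 1nM final 17-beta-estradiol for 16 hr at 37C. Beta-lactamase reporter read by FRET substrate fluorescence after 2 hours at room temperature.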

The nature of test [4]: qHTS assay to identify small molecule agonists of the androgen receptor (AR) signaling pathway in the presence of an antagonist - cell viability counter screen (AID 1259379; active = well fitted curve in the direction sought with a large enough effect in the repeat runs; an effect the other way counts as inactive or inconclusive;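 also: MDA-kb2 human breast cancer cells carrying an MMTV luciferase reporter; series mostly up to about 92 µM; nearly all actives have a fitted effect of over 25% in size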). Put shortly:
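MDA-kb2 viability measured by CellTiter-Fluor fluorescence in the same wells as the luciferase signal; nilutamide 3.0uM final; 15-point compound titration; 16 hr at 37C.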

The nature of test [5]: qHTS assay to identify small molecule agonists of the estrogen receptor beta (ER-beta) signaling pathway - cell viability counter screen (AID 1259380; active = well fitted curve in the direction sought with a large enough effect in the repeat runs; an effect the other way counts as inactive or inconclusive; also: nearly all actives have a fitted effect of over 30% in size; also: potency is read from the fitted curve at half-maximal effect). In short, it runs like this:
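Measured: luminescence from CellTiter-Glo after 30 min at room temperature, added to wells already read for the LiveBLAzer FRET reporter (2 hr substrate); ER-beta-UAS-bla HEK293T cells had 16 hr compound treatment at 37C, 5% CO2.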

Test [6] addresses Androgen receptor (Homo sapiens) (UniProt P10275). Kind of test: qHTS assay to identify small molecule agonists of the androgen receptor (AR) signaling pathway in the presence of an antagonist (AID 1259381). Also: nearly all actives have a fitted effect of over 15% in size. Put shortly:
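Luminescent ONE-Glo read, 30min at room temperature, follows 16hr compound exposure (15 concentrations) of MDA-kb2 cells at 37C, 0% CO2, with nilutamide added at 3.0uM final.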

The nature of test [7]: qHTS assay to identify small molecule antagonists of the estrogen receptor beta (ER-beta) signaling pathway - cell viability counter screen (AID 1259382; active = well fitted curve in the direction sought with a large enough effect in the repeat runs; an effect the other way counts as inactive or inconclusive; also: series mostly up to about 92 µM; nearly all actives have a fitted effect of over 55% in size). Put shortly: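 Readout: luminescence, CellTiter-Glo, same wells as bla assay. System: ER-beta-UAS-bla GripTite HEK293T, 2% charcoal-stripped FBS. Exposure: compounds plus 1nM 17-beta-estradiol, 16 hr, 37C.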
The target in test [8] is Estrogen receptor (Homo sapiens) (UniProt P03372). Nature of the test: qHTS assay to identify small molecule agonists of the estrogen receptor alpha (ER-alpha) signaling pathway in the presence of an antagonist (AID 1259383). Also: nearly all actives have a fitted effect of over 15% in size. Also: potency is read from the fitted curve at half-maximal effect. As to activation: top concentration of the series differs between compounds. Put shortly: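 Quantitative HTS confirmation: compounds titrated at 15 concentrations onto estrogen-deprived VM7Luc4E2 cells carrying a four-ERE luciferase construct, with ICI-182,780 present at 10.0nM final. Signal is luminescence after 22hr exposure.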
Sequence of Estrogen receptor (Homo sapiens) (P03372 whole entry, looked up): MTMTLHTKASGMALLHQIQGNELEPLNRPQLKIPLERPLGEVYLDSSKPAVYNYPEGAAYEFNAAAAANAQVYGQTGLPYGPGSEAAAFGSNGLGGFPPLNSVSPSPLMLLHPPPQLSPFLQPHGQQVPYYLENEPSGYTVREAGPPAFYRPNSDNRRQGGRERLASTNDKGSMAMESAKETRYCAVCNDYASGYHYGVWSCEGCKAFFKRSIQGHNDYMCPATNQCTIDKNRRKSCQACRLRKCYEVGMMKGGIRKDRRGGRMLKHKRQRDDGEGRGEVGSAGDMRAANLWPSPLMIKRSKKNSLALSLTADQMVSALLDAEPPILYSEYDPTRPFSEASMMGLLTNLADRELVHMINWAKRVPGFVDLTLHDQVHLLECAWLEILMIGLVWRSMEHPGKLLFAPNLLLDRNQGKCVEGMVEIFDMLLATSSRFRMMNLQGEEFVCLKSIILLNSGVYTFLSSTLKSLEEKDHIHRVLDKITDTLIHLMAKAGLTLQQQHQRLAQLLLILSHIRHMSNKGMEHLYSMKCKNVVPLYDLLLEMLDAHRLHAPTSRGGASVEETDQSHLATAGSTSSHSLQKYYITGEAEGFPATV

The nature of test [9]: qHTS assay to identify small molecule agonists or antagonists of the thyroid stimulating hormone receptor (TSHR) signaling pathway - wild type cell line counter screen (AID 1259384). Put shortly: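 Wild-type Hek293 cells, 800/well, 18 h at 37C, then compound with Ro20-1724 for 30 min RT. cAMP by HTRF (cAMP-d2/anti-cAMP cryptate), 1 h RT, fluorescence read. 15 concentrations, triplicates.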

Test [10] has as its target Thyrotropin receptor (Homo sapiens) (UniProt P16473). Kind of test: qHTS assay to identify small molecule antagonists of the thyroid stimulating hormone receptor (TSHR) signaling pathway (AID 1259385). Also: nearly all actives have a fitted effect of over 20% in size. Also: potency is read from the fitted curve at half-maximal effect. In short, it runs like this: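 TSHR-HEK293 cells (800/well) plated 18 h, then compounds with Ro20-1724 and TSH at 1.5 ng/mL final, 30 min at room temperature. cAMP quantified by HTRF (cAMP-d2/anti-cAMP-cryptate, 1 h); 15 concentrations in triplicate.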

Structures are written as SMILES. Inconclusive results are not listed. Active and inactive are the calls of the source. Unless noted, calls follow the shape of the full dose curve.

This is an account of results in PubChem BioAssay (Tox21).

Sequence of Androgen receptor (Homo sapiens) (P10275 whole entry, looked up): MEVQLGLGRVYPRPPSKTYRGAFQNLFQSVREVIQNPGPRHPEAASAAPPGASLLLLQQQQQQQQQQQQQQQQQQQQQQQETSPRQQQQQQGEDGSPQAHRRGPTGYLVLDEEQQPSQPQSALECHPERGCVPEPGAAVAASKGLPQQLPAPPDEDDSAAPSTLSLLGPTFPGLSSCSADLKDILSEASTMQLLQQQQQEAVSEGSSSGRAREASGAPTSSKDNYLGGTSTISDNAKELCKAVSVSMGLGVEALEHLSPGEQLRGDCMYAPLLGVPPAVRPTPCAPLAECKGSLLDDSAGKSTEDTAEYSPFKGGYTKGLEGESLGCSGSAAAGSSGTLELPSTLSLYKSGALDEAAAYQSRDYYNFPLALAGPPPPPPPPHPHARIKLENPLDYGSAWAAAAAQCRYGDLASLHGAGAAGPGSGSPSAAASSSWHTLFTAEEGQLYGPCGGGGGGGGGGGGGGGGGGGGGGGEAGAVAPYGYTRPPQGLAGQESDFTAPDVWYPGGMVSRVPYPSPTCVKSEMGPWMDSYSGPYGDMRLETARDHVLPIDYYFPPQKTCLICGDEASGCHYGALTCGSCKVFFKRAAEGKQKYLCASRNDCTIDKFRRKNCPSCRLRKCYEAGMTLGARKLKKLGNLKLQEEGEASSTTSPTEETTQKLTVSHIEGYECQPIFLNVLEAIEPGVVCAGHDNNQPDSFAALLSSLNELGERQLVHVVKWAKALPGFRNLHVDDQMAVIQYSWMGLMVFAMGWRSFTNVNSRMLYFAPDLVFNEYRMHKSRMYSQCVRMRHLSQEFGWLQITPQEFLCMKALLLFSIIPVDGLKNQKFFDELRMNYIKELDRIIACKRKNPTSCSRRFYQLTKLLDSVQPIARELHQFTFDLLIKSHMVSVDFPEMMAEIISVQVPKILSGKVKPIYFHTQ
Sequence of Estrogen receptor beta (Homo sapiens) (Q92731 whole entry, looked up): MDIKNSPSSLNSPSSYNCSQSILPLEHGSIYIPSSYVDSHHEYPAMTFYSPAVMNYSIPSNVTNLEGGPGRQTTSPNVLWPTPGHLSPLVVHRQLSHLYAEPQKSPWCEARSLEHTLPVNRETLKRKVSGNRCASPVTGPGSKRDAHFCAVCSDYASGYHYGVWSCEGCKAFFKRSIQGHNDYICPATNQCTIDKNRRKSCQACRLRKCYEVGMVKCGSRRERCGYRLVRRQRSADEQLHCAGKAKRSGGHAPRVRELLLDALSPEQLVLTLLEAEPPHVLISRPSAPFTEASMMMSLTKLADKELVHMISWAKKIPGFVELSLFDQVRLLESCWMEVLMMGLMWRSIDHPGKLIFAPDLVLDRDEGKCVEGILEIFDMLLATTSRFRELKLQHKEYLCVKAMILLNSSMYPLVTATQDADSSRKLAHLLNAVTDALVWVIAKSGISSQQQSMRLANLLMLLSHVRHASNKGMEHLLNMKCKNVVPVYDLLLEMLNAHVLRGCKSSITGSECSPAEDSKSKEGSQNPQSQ
Sequence of Thyrotropin receptor (Homo sapiens) (P16473 whole entry, looked up): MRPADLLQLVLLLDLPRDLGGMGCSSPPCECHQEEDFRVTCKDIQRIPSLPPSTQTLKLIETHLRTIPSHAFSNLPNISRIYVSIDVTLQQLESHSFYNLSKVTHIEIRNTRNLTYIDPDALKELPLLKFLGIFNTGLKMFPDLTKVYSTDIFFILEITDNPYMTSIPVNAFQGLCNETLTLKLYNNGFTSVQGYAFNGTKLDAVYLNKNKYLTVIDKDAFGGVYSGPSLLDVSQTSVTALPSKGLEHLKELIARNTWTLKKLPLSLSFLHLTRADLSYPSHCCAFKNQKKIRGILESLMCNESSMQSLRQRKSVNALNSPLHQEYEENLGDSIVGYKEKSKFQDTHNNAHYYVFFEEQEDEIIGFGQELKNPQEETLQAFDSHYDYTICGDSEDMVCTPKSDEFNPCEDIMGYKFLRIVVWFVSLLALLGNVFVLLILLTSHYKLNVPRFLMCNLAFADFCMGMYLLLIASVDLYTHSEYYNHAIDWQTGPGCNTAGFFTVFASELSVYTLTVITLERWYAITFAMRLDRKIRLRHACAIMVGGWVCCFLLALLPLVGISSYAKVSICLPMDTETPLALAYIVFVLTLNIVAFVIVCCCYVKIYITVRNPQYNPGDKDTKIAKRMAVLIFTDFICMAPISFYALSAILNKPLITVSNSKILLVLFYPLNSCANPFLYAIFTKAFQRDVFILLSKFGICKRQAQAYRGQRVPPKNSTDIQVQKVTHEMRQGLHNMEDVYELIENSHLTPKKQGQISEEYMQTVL

On to `CCC(=O)OC`, for which the Potency result in [1], in [2], in test [3], in [4], in [5] and in test [6] was “inactive” in each case. Moreover, the Potency result in test [7], in [8] and in [10] was “inactive” in each case. The compound was called inactive in test [9].

For the compound `OC(CCN1CCCC1)(c1ccccc1)C1CCCCC1` (configuration not stated), in [1], the Potency was 8.41 µM (active). Besides, the Potency result in test [2], in [3], in test [4], in test [5], in [6] and in test [7] was “inactive” throughout. The result in [9] was inactive.

Regarding `C[C@H]1C[C@H](O)c2ccsc2S1(=O)=O`, the Potency entry in test [1], in test [2], in test [3], in test [4], in test [5] and in [6] was “inactive” throughout. The Potency result in test [7], in test [8] and in test [10] was “inactive” throughout. Also, the outcome in test [9] was inactive.

As to `O=C(/C=C/c1ccccc1)OCCc1ccccc1`, the Potency result in test [1], in [2], in [3], in test [4], in test [5] and in test [6] was “inactive” in each case. The Potency result in [7] is “inactive”. Also, the Potency in test [8] is 3.44 µM (active); in test [10], 68.6 µM (active). Moreover, in test [9], the compound was classed as inactive.

On to `C[C@@H](O)[C@H]1C(=O)N2C(C(=O)O)=C([C@H]3CCCO3)S[C@H]12`, for which the Potency result in test [1], in test [2], in test [3], in [4], in [5] and in test [6] was “inactive” in each case. For the same compound, the Potency result in test [7], in test [8] and in [10] was “inactive” each time. Moreover, the compound was called inactive in test [9].

Take `Cc1cscn1`: the Potency entry in test [1], in test [2], in test [3], in test [4], in test [5] and in [6] was “inactive” each time. The Potency result in [7], in test [8] and in test [10] was “inactive” throughout. Further, the compound was called inactive in test [9].

On to `C=C1CCC2CC1C2(C)C` (configuration not stated), for which the Potency entry in [1], in test [2], in test [3], in [4], in test [5] and in test [7] was “inactive” in each case. Also, the Potency entry in test [8] and in test [10] was “inactive” in each case. Further, the outcome in [9] was inactive.

As for `C=C(C)C(=O)OCCOCCOC(=O)C(=C)C`, the Potency entry in [1], in test [2], in test [3], in [4], in [5] and in test [7] was “inactive” each time. In addition, the Potency entry in test [8] is “inactive”.

Take `CCCCN(CCCC)C(C(N)=O)c1ccc(OC)cc1` (configuration not stated): the Potency entry in [1], in test [2], in test [3], in [4], in test [5] and in test [7] was “inactive” throughout. For the same compound, the Potency result in test [8] is “inactive”.

Consider `O=C(Cn1ccnc1[N+](=O)[O-])NCCO`, for which the Potency entry in test [1], in [2], in test [3], in test [4], in test [5] and in [6] was “inactive” each time. For the same compound, the Potency result in test [7] and in [8] was “inactive” each time. The call in test [9] was inactive.

`CCN(CC)CCNC(=O)COc1ccc(OC)cc1`: the Potency result in test [1], in test [2], in test [3], in test [4], in test [5] and in test [7] was “inactive” each time. In [8], the Potency result was “inactive”.

As to `COc1cc(C(=O)NCCCCCC(=O)O)cc(OC)c1OC`, the Potency result in [1], in [2], in test [3], in test [4], in test [5] and in test [7] was “inactive” each time. The Potency result in test [8] is “inactive”. For the same compound, the compound was called inactive in test [9].

In the case of `C=C1C[C@@]23CC[C@H]4[C@@](C)(CCC[C@@]4(C)C(=O)O[C@@H]4O[C@H](CO)[C@@H](O)[C@H](O)[C@H]4O)[C@@H]2CC[C@]1(O[C@@H]1O[C@H](CO)[C@@H](O)[C@H](O[C@@H]2O[C@H](CO)[C@@H](O)[C@H](O)[C@H]2O)[C@H]1O[C@@H]1O[C@H](CO)[C@@H](O)[C@H](O)[C@H]1O)C3`, the Potency result in test [1], in test [2], in test [3], in [4], in test [5] and in test [6] was “inactive” throughout. The Potency entry in [7], in [8] and in [10] was “inactive” each time. For the same compound, the compound was classed as inactive in test [9].

Take `CN(C)CCN1C(=O)c2ccccc2N(C)c2ccccc21`: the Potency result in test [1], in [2], in [3], in test [4], in test [5] and in test [7] was “inactive” throughout. Further, the Potency entry in test [8] and in test [10] was “inactive” in each case. Moreover, the outcome in test [9] was inactive.

`CC(C)=CCC/C(C)=C/CC/C(C)=C/CCC(=O)OC/C=C(\C)CCC=C(C)C`: the Potency entry in test [1], in test [2], in test [3], in [4], in test [5] and in [7] was “inactive” throughout. Moreover, the Potency result in [8] and in [10] was “inactive” in each case. In addition, the compound was called inactive in test [9].

Consider `CCCCCCCCN`, for which the Potency entry in test [1], in [2], in test [3], in test [4], in test [5] and in test [7] was “inactive” throughout. For the same compound, the Potency result in test [10] was “inactive”. In addition, the call in [9] was inactive.

With `Cc1[nH]cnc1CN1CCc2c(c3ccccc3n2C)C1=O`, the Potency entry in test [1], in test [2], in test [3], in test [4], in test [5] and in [7] was “inactive” in each case. Moreover, in [9], the compound was called inactive.

For `CC(=O)c1ccc([N+](=O)[O-])cc1`, the Potency result in [1], in test [2], in [3], in test [4], in test [5] and in test [7] was “inactive” each time. For the same compound, the Potency result in [10] is “inactive”. Besides, the outcome in [9] was inactive.

As to `c1ccc2sc(SN(C3CCCCC3)C3CCCCC3)nc2c1`, the Potency result in test [1], in test [2], in test [3], in test [4], in test [5] and in test [7] was “inactive” each time. Besides, the Potency result in test [8] and in test [10] was “inactive” in each case. The call in test [9] was inactive.

Take `CCC=CC#N`: the Potency entry in test [1], in test [2], in test [3], in test [4], in test [5] and in test [7] was “inactive” throughout. The Potency entry in test [8] and in [10] was “inactive” each time. For the same compound, the compound was called inactive in test [9].

For `O=C(Nc1cccc2c(=O)cc(-c3nn[nH]n3)oc12)c1ccc(OCCCCc2ccccc2)cc1`, the Potency result in [1], in test [2], in test [3], in test [4] and in test [10] was “inactive” each time. In addition, the Potency in [5] was 10.6 µM (active). Besides, in [9], the outcome was inactive.

For the compound `CCc1ccccc1`, the Potency entry in [1], in [2], in test [3], in test [4], in [5] and in test [7] was “inactive” in each case. For the same compound, the Potency result in test [8] and in test [10] was “inactive” in each case. Further, the call in test [9] was inactive.

Turning to `c1ccc2c(c1)CCc1ccccc1N2`, the Potency result in [1], in test [2], in test [3], in [4], in test [5] and in test [7] was “inactive” each time. Also, in test [10], the Potency entry is “inactive”. Moreover, the outcome in [9] was inactive.

Regarding `CC1(C)O[C@@H]2C[C@H]3[C@@H]4C[C@H](F)C5=CC(=O)C=C[C@]5(C)[C@H]4[C@@H](O)C[C@]3(C)[C@]2(C(=O)CO)O1`, the Potency entry in test [1], in test [2], in test [3], in test [4], in test [5] and in [7] was “inactive” in each case. In addition, the Potency result in [8] and in test [10] was “inactive” in each case. Besides, the compound was classed as inactive in test [9].
